# According to PubChem BioAssay (NCI):
# This is part of a sample that, as a whole, favours compounds with a hit. Of some 83,000 tested, about 20% had one in any assay.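 Note: values are percent growth. 100 is the growth of untreated cells, values between 100 and 0 indicate rising inhibition; between -100 and 0 indicates cell death.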 Values without a mark were called inactive. Activity calls are given as the source filed them. The calls were made as follows: active = growth percent below 10; inactive = the rest.
# System: MDA-MB-468 breast
# Assay: NCI-60 one-dose screen, 48 h (100 = growth as untreated, 0 = no growth, -100 = all killed)
# Settings: 10 µM unless noted
row,SMILES,growth
1,COc1cc(-c2nn(C(C)(C)C)cc2-c2ccnc(NCCCNS(=O)(=O)c3ccccc3)n2)ccc1Cl,67.3%
2,Cc1ccc(S(=O)(=O)NCCNc2cc(-c3cn(C(C)(C)C)nc3-c3cccc(O)c3)ccn2)cc1,35.8%
3,Cc1cccc2sc(/N=C(\N)C(Cl)(Cl)Cl)nc12,110%
4,Cc1[nH]c(-c2cc(N)ccc2Cl)c2c1C(=O)CCCC2,-5.42% (active)
5,Cc1cc(Nc2cccc(C(F)(F)F)c2)n2c(nc3ccccc32)c1C#N,-4.87% (active)
6,CC(C)C[C@H](NC(=O)[C@H](Cc1ccccc1)n1ccc(N2CCCCC2)cc1=O)B(O)O,-24.1% (active)
7,CCNCCCn1c2c(c3ccc([N+](=O)[O-])cc3c1=O)C(=O)c1cc(OC)cnc1-2,-34.3% (active)
8,C[C@H](C(=O)N[C@@H](Cc1ccc(-c2ccccc2)cc1)C(=O)NC1CC(C)(C)N(C)C(C)(C)C1)c1ccc(-c2ccccc2)c(F)c1,-86.5% (active)
9,COC1=C(C)C(=O)N2[C@@H]1[C@H](c1ccccc1)OC21C=CC(=O)C=C1,-20.4% (active)
10,COc1ccc(C2c3sc4c(C)cccc4c3Oc3nc(CC(=O)Nc4ccccc4)[nH]c(=O)c32)cc1 (stereo unspecified),18.6%
11,CC(=O)O[C@H]1[C@H](CC#CC#CC[C@@H]2C[C@]3(C)[C@H]4CC=C5[C@H]6[C@@H](C)[C@H](C)CC[C@]6(C(=O)NCCCCCCCCN)CC[C@@]5(C)[C@]4(C)CC[C@H]3C(C)(C)[C@H]2OC(C)=O)C[C@]2(C)[C@H]3CC=C4[C@H]5[C@@H](C)[C@H](C)CC[C@]5(C(=O)NCCCCCCCCN)CC[C@@]4(C)[C@]3(C)CC[C@H]2C1(C)C,73.5%
